Measurements from PubChem BioAssay.
Activity calls are given as the source filed them.

assay: optical density change of DRC41 E. coli – strain DRC41, OD650, 24 h, E. coli filamentation project, primary screen (AID 1093);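 further: MC1000 strain lacking acrAB efflux and sulA so SOS filamentation is blocked; test concentration not given here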; settings: E. coli DRC41 growth, higher = more signal, called active from +8 up or from −8 down

z-score, inactive:
CCCC1(C(=O)OC)C=C2C(=C(C)C(=O)C2C)CN1 (stereo not given) -0.827
NCCCCCNC(=O)[C@@H]1C[C@@H]2C(=O)N[C@@H](CCCCN)C(=O)N2[C@@H]1c1ccc(O)cc1 -0.0616
CCCN1C(=O)[C@]2(Cc3ccccc31)N=C(c1ccc(OCCCO)cc1)O[C@@H]2c1ccccc1 -0.0411
CCN(CC)c1ccc(N2CC=CC34O[C@@H]5/C=C\CCCOC(=O)C5[C@H]3C(=O)N(C(C)CO)[C@@H]4C2=O)cc1 (stereo not given in full) 1.42
NC(=O)[C@H]1[C@@H]2C(=O)O[C@@H](c3ccccc3)[C@@H](c3ccccc3)N2[C@@H](c2ccc(OCCO)cc2)[C@]12C(=O)Nc1ccc(C#CCCO)cc12 -0.595
CC(C)C(CO)N1C(=O)[C@@H]2[C@H]3C(=O)OCC=C[C@H]3OC23C=CCN(c2ccc(Cl)cc2)C(=O)[C@@H]13 (stereo not given in full) 0.669
C=CCNC(=O)[C@@H]1[C@H]2C(=O)O[C@H](c3ccccc3)[C@H](c3ccccc3)N2[C@H](c2ccccc2OCCO)[C@@]12C(=O)Nc1ccc(C#CCC(C(=O)OC)C(=O)OC)cc12 -0.736
COc1ccc(C#Cc2ccc3c(c2)[C@]2(C(=O)N3)[C@H](C(=O)O)[C@H]3C(=O)O[C@H](c4ccccc4)[C@H](c4ccccc4)N3[C@@H]2c2ccc(O)cc2)cc1 0.781
CCCC[C@@H](O)C1=C(COC)C[C@H]2C(=O)N(Cc3ccccc3)C(=O)[C@H]2[C@H]1CO 0.649
COC(=O)[C@@]1(Cc2ccc(F)cc2)[C@H]2c3cc(C(=O)N4CCCC4)n(Cc4ccc(C)c(F)c4F)c3C[C@H]2CN1C(=O)c1ccccc1 -0.477
C=CCNC(=O)[C@@H]1[C@H]2C(=O)O[C@H](c3ccccc3)[C@H](c3ccccc3)N2[C@H](c2ccc(O)cc2)[C@@]12C(=O)N(C(=O)OCCOC)c1ccc(C#CC3=CCCCC3)cc12 -0.633
C#Cc1cc2ccccc2oc1=O -1.45
COc1cc(NN2C(C(O)c3cc(OC)c(OC)c(OC)c3)C=CC3C(=O)N(C)C(=O)C32)cc(OC)c1OC (stereo not given) -0.678
CO[C@H]1O[C@H](CO)[C@@H](OC(=O)Nc2ccccc2)[C@H](OC(=O)c2cc3ccccc3[nH]2)[C@H]1OC(=O)c1cc2ccccc2[nH]1 0.0433
CCOC(=O)C[C@H]1[C@H](OC(=O)Cc2ccc3c(c2)OCO3)[C@@H](NC(=O)c2ccc3ccccc3n2)c2cc(OCCCO)ccc2N1C(=O)c1ccc2ccccc2n1 2.22
COc1ccc(C#Cc2ccc3c(c2)[C@]2(C(=O)N3)[C@H](c3ccc(OCCO)cc3)N3[C@H](c4ccccc4)[C@H](c4ccccc4)OC(=O)[C@H]3[C@@H]2C(=O)NC[C@H](O)c2ccccc2)cc1 1.16
NCCCCCNC(=O)[C@H]1C[C@H]2C(=O)N3CCC[C@H]3C(=O)N2[C@H]1c1cccc(OCCO)c1 0.0425
CO[C@H]1O[C@H](CO)[C@@H](OC(=O)Nc2ccc(Br)cc2)[C@@H]2OC(=O)[C@@H](Cc3ccccc3)C/C=C/C[C@H](Cc3ccccc3)C(=O)O[C@@H]12 1.03
CCOC(=O)[C@@H]1CCCCN1C(=O)C(=O)OC 0.66
O=C(Cc1ccccc1)[C@H]1C2C=CCCC(c3ccccc3)=C2CN1Cc1ccccc1 (stereo not given in full) 2.42
CCOC(=O)C[C@H]1[C@H](OC(=O)Cc2ccc3c(c2)OCO3)[C@@H](NC(=O)C2CCCCC2)c2cc(OCCCO)ccc2N1C(=O)c1ccccc1 2.58
C=C[C@H](C)[C@H](OC(=O)Nc1ccc(SC)cc1)c1ccc(OCCO)cc1 0.938
CCCCC(CC)C(O)C1C=CC2C(=O)N(c3ccccc3)C(=O)C2N1Nc1ccccc1F (stereo not given) 0.379
Cc1ccc(C(C)CC(O)C2C=CC3C(=O)N(c4ccccc4)C(=O)C3N2Nc2ccccc2)o1 (stereo not given) -0.866
CCOC(=O)C1=C[C@@H](C(C)(C)C)N(S(=O)(=O)c2ccc(C)cc2)[C@H]1c1cccc2ccccc12 -0.296
CC(C)N1C(=O)C[C@@](C(=O)NC2CC2)(c2ccc([N+](=O)[O-])cc2)[C@H]1c1ccc(CO)cc1 0.718
COC(=O)c1c(CC[C@@H](CO)NC(=O)N2CCC[C@H]2Cn2cc(C3(O)CCCCC3)nn2)oc(C(C)=O)c1C(=O)OC -0.889
NC(=O)NCC#Cc1ccc2c(c1)[C@]1(C(=O)N2)[C@H](c2ccccc2OCCO)N2[C@H](c3ccccc3)[C@H](c3ccccc3)OC(=O)[C@H]2[C@@H]1C(=O)NC[C@H](O)c1ccccc1 2.36
CN(C)C(=O)[C@]1(CCC(=O)OC(C)(C)C)N=C(c2ccc(OCCCO)cc2)O[C@@H]1c1ccccc1CN=[N+]=[N-] 0.682
Cc1ccccc1C(O)C1C=CC2C(=O)NC(=O)C2N1Nc1ccccn1 (stereo not given) -0.957
COCCOC(=O)N1C(=O)[C@@]2(c3ccccc31)[C@H](C(=O)NC[C@H](O)c1ccccc1)[C@H]1C(=O)O[C@H](c3ccccc3)[C@H](c3ccccc3)N1[C@@H]2c1ccc(O)cc1 1.14
CC1CC/C=C\[C@H]2OC34C=CCN(C(C)C)C(=O)[C@H]3N(CCO)C(=O)[C@@H]4C2C(=O)O1 (stereo not given in full) 1.48
CCOC(=O)C=Cc1cccc(C)c1O 0.666
CCCCCCCCCCC(O)C1C=CC2C(=O)N(c3ccccc3)C(=O)C2N1Nc1ccc(C#N)cc1 (stereo not given) -0.983
COCC(=C=CC[C@H](O)c1ccc(CO)o1)CCO -0.349
